# Measurements: paper PMC8384837, “Expanding the binding specificity for RNA recognition by a PUF domain”
# Legend:
# Assay in all cases: yeast three-hybrid, YBZ-1, SC-Leu-His + 0.5 mM 3-AT, 4 days
# Details in all cases: tags: N-Gal4 AD-HA kept; label: inside an RPR1-promoter hybrid RNA with tandem MS2 sites; ssRNA
# PUM1 PUF domain R5-RKC = PUM1 PUF domain R5-RKC (Homo sapiens, UniProt Q14671 828-1176, C1007R;R1008K;Q1011C)
# In short: (§1)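 Pumilio-1 PUF domain libraries, randomized (NNK) at the three base-contacting residues of each repeat, were co-expressed with matching RNA elements from a centromeric plasmid in strain YBZ-1 (LexA–MS2 coat fusion, HIS3 reporter). Transformants were plated on SC-Leu (input) and SC-Leu-His + 0.5 mM 3-AT (selection) for four days, and repeat regions were PCR-amplified and Illumina-sequenced. The interaction score is the log2 change in variant frequency from input to selection, with pseudocount 1 where absent.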
# PUM1 PUF domain R5-SSR = PUM1 PUF domain R5-SSR (Homo sapiens, UniProt Q14671 828-1176, C1007S;R1008S;Q1011R)
# In short: as §1
# PUM1 PUF domain R5-KCL = PUM1 PUF domain R5-KCL (Homo sapiens, UniProt Q14671 828-1176, C1007K;R1008C;Q1011L)
# In short: as §1
# PUM1 PUF domain R5-SPR = PUM1 PUF domain R5-SPR (Homo sapiens, UniProt Q14671 828-1176, C1007S;R1008P;Q1011R)
# In short: as §1
# PUM1 PUF domain R7-RVM = PUM1 PUF domain R7-RVM (Homo sapiens, UniProt Q14671 828-1176, S1079R;N1080V;E1083M)
# In short: as §1
# PUM1 PUF domain R7-KSG = PUM1 PUF domain R7-KSG (Homo sapiens, UniProt Q14671 828-1176, S1079K;N1080S;E1083G)
# In short: as §1
# PUM1 PUF domain R3-TFF = PUM1 PUF domain R3-TFF (Homo sapiens, UniProt Q14671 828-1176, C935T;R936F;Q939F)
# In short: as §1
# PUM1 PUF domain R4-RFP = PUM1 PUF domain R4-RFP (Homo sapiens, UniProt Q14671 828-1176, N971R;H972F;Q975P)
# In short: as §1
# PUM1 PUF domain R6-FRS = target: T1, PUM1 PUF domain R6-FRS (Homo sapiens, UniProt Q14671 828-1176, N1043F;Y1044R;Q1047S)
# T1 sequence: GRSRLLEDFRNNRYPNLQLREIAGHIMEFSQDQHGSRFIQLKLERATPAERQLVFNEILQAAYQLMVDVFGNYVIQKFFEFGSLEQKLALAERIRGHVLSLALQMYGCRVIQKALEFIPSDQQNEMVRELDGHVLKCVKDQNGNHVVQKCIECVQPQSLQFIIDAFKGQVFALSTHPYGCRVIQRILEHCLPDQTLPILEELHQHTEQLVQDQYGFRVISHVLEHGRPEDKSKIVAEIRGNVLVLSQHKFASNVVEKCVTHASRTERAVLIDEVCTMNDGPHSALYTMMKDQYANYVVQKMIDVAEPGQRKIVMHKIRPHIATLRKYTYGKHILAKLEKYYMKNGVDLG
# In short: as §1
# PUM1 PUF domain R5-MYR = PUM1 PUF domain R5-MYR (Homo sapiens, UniProt Q14671 828-1176, C1007M;R1008Y;Q1011R)
# In short: as §1
# PUM1 PUF domain R2-EWV = PUM1 PUF domain R2-EWV (Homo sapiens, UniProt Q14671 828-1176, N899E;Y900W;Q903V)
# In short: as §1
# PUM1 PUF domain R2-EWL = PUM1 PUF domain R2-EWL (Homo sapiens, UniProt Q14671 828-1176, N899E;Y900W;Q903L)
# In short: as §1
# PUM1 PUF domain R1-VTW = PUM1 PUF domain R1-VTW (Homo sapiens, UniProt Q14671 828-1176, S863V;R864T;Q867W)
# In short: as §1
sequence,measurement,setting,value
GGCUAGAACUAGUGGAUCCCCCGGCGCCCGGCGGCUCGAGCCCGGGUAAGUGUCAAUAGUCUGCAUGCCGCCGGGCGCCAUGCCUGCAGGUCGACUCUAGAAAACAUG,binding signal,PUM1 PUF domain R5-RKC,3.84 log2 enrichment (interaction score)
same,binding signal,PUM1 PUF domain R5-SSR,6.53 log2 enrichment (interaction score)
same,binding signal,PUM1 PUF domain R5-KCL,3.63 log2 enrichment (interaction score)
same,binding signal,PUM1 PUF domain R5-SPR,5.38 log2 enrichment (interaction score)
GGCUAGAACUAGUGGAUCCCCCGGCGCCCGGCGGCUCGAGCCCGGGUAAGUUUAAAUAGUCUGCAUGCCGCCGGGCGCCAUGCCUGCAGGUCGACUCUAGAAAACAUG,binding signal,PUM1 PUF domain R7-RVM,2.72 log2 enrichment (interaction score)
same,binding signal,PUM1 PUF domain R7-KSG,2.37 log2 enrichment (interaction score)
GGCUAGAACUAGUGGAUCCCCCGGCGCCCGGCGGCUCGAGCCCGGGUAAGUGUAAAUAGUCUGCAUGCCGCCGGGCGCCAUGCCUGCAGGUCGACUCUAGAAAACAUG,binding signal,PUM1 PUF domain R3-TFF,6.12 log2 enrichment (interaction score)
same,binding signal,PUM1 PUF domain R4-RFP,6.66 log2 enrichment (interaction score)
same,binding signal,PUM1 PUF domain R5-KCL,2.45 log2 enrichment (interaction score)
same,binding signal,PUM1 PUF domain R6-FRS,2.9 log2 enrichment (interaction score)
same,binding signal,PUM1 PUF domain R5-MYR,2.55 log2 enrichment (interaction score)
GGCUAGAACUAGUGGAUCCCCCGGCGCCCGGCGGCUCGAGCCCGGGUAAGUGUAAUUAGUCUGCAUGCCGCCGGGCGCCAUGCCUGCAGGUCGACUCUAGAAAACAUG,binding signal,PUM1 PUF domain R3-TFF,1.36 log2 enrichment (interaction score)
GGCUAGAACUAGUGGAUCCCCCGGCGCCCGGCGGCUCGAGCCCGGGUAAGUGUAAAAAGUCUGCAUGCCGCCGGGCGCCAUGCCUGCAGGUCGACUCUAGAAAACAUG,binding signal,PUM1 PUF domain R2-EWV,5.9 log2 enrichment (interaction score)
same,binding signal,PUM1 PUF domain R2-EWL,6.51 log2 enrichment (interaction score)
GGCUAGAACUAGUGGAUCCCCCGGCGCCCGGCGGCUCGAGCCCGGGUAAGUGUAAAGAGUCUGCAUGCCGCCGGGCGCCAUGCCUGCAGGUCGACUCUAGAAAACAUG,binding signal,PUM1 PUF domain R2-EWV,2.77 log2 enrichment (interaction score)
GGCUAGAACUAGUGGAUCCCCCGGCGCCCGGCGGCUCGAGCCCGGGUAAGUGUAAAUUGUCUGCAUGCCGCCGGGCGCCAUGCCUGCAGGUCGACUCUAGAAAACAUG,binding signal,PUM1 PUF domain R1-VTW,3.57 log2 enrichment (interaction score)
GGCUAGAACUAGUGGAUCCCCCGGCGCCCGGCGGCUCGAGCCCGGGUAAGUCUAAAUAGUCUGCAUGCCGCCGGGCGCCAUGCCUGCAGGUCGACUCUAGAAAACAUG,binding signal,PUM1 PUF domain R7-KSG,0.94 log2 enrichment (interaction score)
